Reference: PubChem BioAssay (EPA / NIEHS)
Records with an inconclusive call do not appear. Activity calls are given as the source filed them. Rule for the calls, unless noted: active = hit-call score of the fitted dose curve at least 0.9, where 1 is the maximum; inactive = score below 0.9.

Tested on: not listed separately
Assay: ATG_VDRE_CIS: Attagene CIS-FACTORIAL HepG2 Assay for human Vitamin D Receptor Element (VDRE) (AID 2282968)
Settings: HepG2 VDRE cis-reporter transcription, actives raise or lower the signal
Procedure, shortened: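 Cell-based multiplexed reporter format in human liver HepG2 cells, 24 h post-dose. Fluorescence from capillary electrophoresis of reporter cDNA gives the signal, with DMSO as negative control and baseline.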

SMILES	outcome	AC50
CC[C@H](C)[C@H]1O[C@]2(C=C[C@@H]1C)C[C@@H]1C[C@@H](C/C=C(\C)[C@@H](O[C@H]3C[C@H](OC)[C@@H](O[C@H]4C[C@H](OC)[C@@H](NC)[C@H](C)O4)[C@H](C)O3)[C@@H](C)/C=C/C=C3\CO[C@@H]4[C@H](O)C(C)=C[C@@H](C(=O)O1)[C@]34O)O2	inactive	
CON=C(C(=O)OC)c1ccccc1CON=C(C)c1cccc(C(F)(F)F)c1		11.1 µM (active)
CC(COc1ccc(Oc2ccccc2)cc1)Oc1ccccn1 (stereo not drawn)		16 µM (active)
CCCCN(CC)c1c([N+](=O)[O-])cc(C(F)(F)F)cc1[N+](=O)[O-]		13.3 µM (active)
CCc1cnc(C2=NC(C)(C(C)C)C(=O)N2)c(C(=O)O)c1 (stereo not drawn)	inactive	
COc1cc(OC)nc(Sc2cccc(Cl)c2C(=O)O)n1	inactive	
COP(=O)(NC(C)=O)SC (stereo not drawn)	inactive	
COP(=O)(OC)SCn1c(=O)oc2cc(Cl)cnc21	inactive	
CC(C)N(C(=O)SCC(Cl)=C(Cl)Cl)C(C)C		29.1 µM (active)
Cc1cc(C2CC2)nc(Nc2ccccc2)n1		28.6 µM (active)
C#CC(C)(C)NC(=O)c1cc(Cl)cc(Cl)c1		29.3 µM (active)
Cc1ccn2nc(S(=O)(=O)Nc3c(F)cccc3F)nc2n1	inactive	
CCc1cccc(C)c1N(C(=O)CCl)C(C)COC (stereo not drawn)		9.18 µM (active)
CCc1cccc(CC)c1N(COC)C(=O)CCl		7.75 µM (active)
CCOP(=O)(SC(C)CC)N1CCSC1=O (stereo not drawn)	inactive	
CCOP(=S)(Oc1cnc(C(C)(C)C)nc1)OC(C)C (stereo not drawn)		1.89 µM (active)
CCCSP(=O)(OCC)Oc1ccc(Br)cc1Cl (stereo not drawn)		6.6 µM (active)
Nc1c(Cl)cc([N+](=O)[O-])cc1Cl	inactive	

SMILES	outcome	AC50
CCCSP(=O)(OCC)SCCC		50 µM (active)
O=[N+]([O-])c1cc(C(F)(F)F)c(Cl)c([N+](=O)[O-])c1Nc1ncc(C(F)(F)F)cc1Cl	inactive	
CCC(CC)Nc1c([N+](=O)[O-])cc(C)c(C)c1[N+](=O)[O-]		15.3 µM (active)
CNc1cnn(-c2cccc(C(F)(F)F)c2)c(=O)c1Cl		13.6 µM (active)
CNC(=O)Oc1cccc2c1OC(C)(C)O2		50 µM (active)
CCOP(=S)(OCC)OC(Cl)C(Cl)(Cl)Cl (stereo not drawn)		50 µM (active)
CCC(=O)Nc1ccc(Cl)c(Cl)c1	inactive	
CSc1nc(NC(C)C)nc(NC(C)C)n1		10.3 µM (active)
CCOP(=O)(NC(C)C)Oc1ccc(SC)c(C)c1 (stereo not drawn)		8.8 µM (active)
CCCOc1nn(C(=O)NS(=O)(=O)c2ccccc2C(=O)OC)c(=O)n1C	inactive	
CCCCSP(=O)(SCCCC)SCCCC		12 µM (active)
N#CSCSC#N	inactive	
C#CCC1=C(C)C(OC(=O)C2C(C=C(C)C)C2(C)C)CC1=O (stereo not drawn)		7.01 µM (active)
COP(=O)(OC)C(O)C(Cl)(Cl)Cl (stereo not drawn)		50 µM (active)
CC1(C(=O)Nc2ccc(O)c(Cl)c2Cl)CCCCC1		10.8 µM (active)
CNC(=O)ON=C(SC)C(=O)N(C)C	inactive	
CCCCOC(=O)[C@@H](C)Oc1ccc(Oc2ccc(C#N)cc2F)cc1	inactive	

Target: Nuclear receptor subfamily 1 group I member 3 (Homo sapiens) (UniProt Q14994)
Assay: ATG_CAR_TRANS: Attagene TRANS-FACTORIAL HepG2 Assay for human Constitutive Androstane Receptor (CAR) (AID 2282969; active = hit-call score of the fitted dose curve at least 0.9, where 1 is the maximum;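 note: activators raise reporter mRNA above DMSO so AC50 marks induction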)
Settings: HepG2 Attagene TRANS-FACTORIAL CAR reporter
Procedure, shortened: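 HepG2 cells transiently transfected with GAL4-UAS reporter units; TRANS format reads activity of exogenous chimeric NR-Gal4 protein. After 24 h dosing, reporter mRNA quantified by RT-PCR, 6-FAM labelling and capillary electrophoresis; gain of signal fitted against DMSO.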

Sequence of Nuclear receptor subfamily 1 group I member 3 (Homo sapiens) (Q14994 whole entry, looked up): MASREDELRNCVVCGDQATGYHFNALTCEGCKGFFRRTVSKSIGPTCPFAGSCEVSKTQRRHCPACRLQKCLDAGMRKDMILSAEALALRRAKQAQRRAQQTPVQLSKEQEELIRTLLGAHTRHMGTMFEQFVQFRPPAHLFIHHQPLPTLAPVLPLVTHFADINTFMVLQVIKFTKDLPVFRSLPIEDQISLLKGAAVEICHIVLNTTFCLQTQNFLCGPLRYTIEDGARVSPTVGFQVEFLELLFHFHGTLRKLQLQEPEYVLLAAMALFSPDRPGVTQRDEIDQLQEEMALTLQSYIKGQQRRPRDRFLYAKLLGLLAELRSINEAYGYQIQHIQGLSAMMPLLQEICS

SMILES	outcome
CC[C@H](C)[C@H]1O[C@]2(C=C[C@@H]1C)C[C@@H]1C[C@@H](C/C=C(\C)[C@@H](O[C@H]3C[C@H](OC)[C@@H](O[C@H]4C[C@H](OC)[C@@H](NC)[C@H](C)O4)[C@H](C)O3)[C@@H](C)/C=C/C=C3\CO[C@@H]4[C@H](O)C(C)=C[C@@H](C(=O)O1)[C@]34O)O2	inactive
CON=C(C(=O)OC)c1ccccc1CON=C(C)c1cccc(C(F)(F)F)c1	inactive
CC(COc1ccc(Oc2ccccc2)cc1)Oc1ccccn1 (stereo not drawn)	inactive
CCCCN(CC)c1c([N+](=O)[O-])cc(C(F)(F)F)cc1[N+](=O)[O-]	inactive
CCc1cnc(C2=NC(C)(C(C)C)C(=O)N2)c(C(=O)O)c1 (stereo not drawn)	inactive
COc1cc(OC)nc(Sc2cccc(Cl)c2C(=O)O)n1	inactive
COP(=O)(NC(C)=O)SC (stereo not drawn)	inactive
COP(=O)(OC)SCn1c(=O)oc2cc(Cl)cnc21	inactive
CC(C)N(C(=O)SCC(Cl)=C(Cl)Cl)C(C)C	inactive
Cc1cc(C2CC2)nc(Nc2ccccc2)n1	inactive
C#CC(C)(C)NC(=O)c1cc(Cl)cc(Cl)c1	inactive
Cc1ccn2nc(S(=O)(=O)Nc3c(F)cccc3F)nc2n1	inactive
CCc1cccc(C)c1N(C(=O)CCl)C(C)COC (stereo not drawn)	inactive
CCOP(=O)(SC(C)CC)N1CCSC1=O (stereo not drawn)	inactive
CCOP(=S)(Oc1cnc(C(C)(C)C)nc1)OC(C)C (stereo not drawn)	inactive
CCCSP(=O)(OCC)Oc1ccc(Br)cc1Cl (stereo not drawn)	inactive
Nc1c(Cl)cc([N+](=O)[O-])cc1Cl	inactive

SMILES	outcome
CCCSP(=O)(OCC)SCCC	inactive
O=[N+]([O-])c1cc(C(F)(F)F)c(Cl)c([N+](=O)[O-])c1Nc1ncc(C(F)(F)F)cc1Cl	inactive
CCC(CC)Nc1c([N+](=O)[O-])cc(C)c(C)c1[N+](=O)[O-]	inactive
CNc1cnn(-c2cccc(C(F)(F)F)c2)c(=O)c1Cl	inactive
CCOP(=S)(OCC)OC(Cl)C(Cl)(Cl)Cl (stereo not drawn)	inactive
CCC(=O)Nc1ccc(Cl)c(Cl)c1	inactive
CSc1nc(NC(C)C)nc(NC(C)C)n1	inactive
CCOP(=O)(NC(C)C)Oc1ccc(SC)c(C)c1 (stereo not drawn)	inactive
CCCOc1nn(C(=O)NS(=O)(=O)c2ccccc2C(=O)OC)c(=O)n1C	inactive
CCCCSP(=O)(SCCCC)SCCCC	inactive
N#CSCSC#N	inactive
C#CCC1=C(C)C(OC(=O)C2C(C=C(C)C)C2(C)C)CC1=O (stereo not drawn)	inactive
COP(=O)(OC)C(O)C(Cl)(Cl)Cl (stereo not drawn)	inactive
CC1(C(=O)Nc2ccc(O)c(Cl)c2Cl)CCCCC1	inactive
CNC(=O)ON=C(SC)C(=O)N(C)C	inactive
CCCCOC(=O)[C@@H](C)Oc1ccc(Oc2ccc(C#N)cc2F)cc1	inactive
